Shown are actives, neighbours in structure and some others; about 1.1% of the full set was active somewhere.
PTHR1 agonist = qHTS for PTHR1 Agonists: Primary Screen; Parathyroid hormone/parathyroid hormone-related peptide receptor (Homo sapiens), Q03431; HEK293 GP2 PTHR1 cells, GloSensor cAMP luminescence, 1 h; Potency, µM (titrated, usually from 115 µM), inactives show at the highest dose activation, usual class: activators; 410,000 compounds, 0.075% hits; also: potency is read from the fitted curve at half-maximal effect; nearly all actives have a fitted effect of over 55% in size
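HEK-293-derived GP2 cells expressing PTHR1 and a GloSensor cAMP reporter, 3,000/well, plated overnight, given luciferin plus IBMX (each 0.5 mM as added) for 1 h at 37 °C, then compound for 1 h at 37 °C. Luminescence was read after 15 min at room temperature.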
RGS4 inhibitor = Inhibitors of Regulator of G Protein Signaling (RGS) 4: qHTS; Regulator of G-protein signaling 4 (Homo sapiens), P49798; Transcreener GDP fluorescence polarization, RGS4-accelerated GTP hydrolysis; Potency, µM (top dose mostly 114 µM), for inactives: at the top dose activity change, negative = inhibition, actives largely listed as inhibitors; 390,000 compounds, 0.039% hits; also: potency is read from the fitted curve at half-maximal effect; % is scaled to controls: 0 for no effect and ±100 for the full control effect; nearly all actives have a fitted effect of over 75% in size
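MLSMR compounds (23 nl, pin-transferred) preincubated 10 min at room temperature with a 500nM (2x) first reagent, then RGS4 at 900nM (2x) plus Transcreener GDP mix added; fluorescence polarization (620/688 nm) read before and after 90 min at 30 °C.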
BRCA1 expr up = qHTS Assay to Identify Small Molecule Activators of BRCA1 Expression. MCF7-BRCA1-FFLuc reporter, luminescence, 48 h; response scale: scaled: vehicle 0%, 10 µM genistein 100%. Potency, µM (top dose mostly 46.1 µM), inactives show top-dose activation, hits mostly activators. 380,000 compounds, 1.1% hits. AID 624202, 2012; also: potency is read from the fitted curve at half-maximal effect; nearly all actives have a fitted effect of over 80% in size
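MCF7-BRCA1-FFLuc cells, 2000/well in phenol-red-free MEM, attached 2 h then treated 48 h at 37 C. Luciferase luminescence read 15 min after reagent; normalized to genistein maximum activation (10microM) and DMSO, concentration-response fitted.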
LDHA inh = qHTS assay for inhibitors of human lactate dehydrogenase. AID 1347041, 2019. purified LDHA, NADH/diaphorase-resazurin fluorescence; active compounds read low. activity change, % (values are at about 110 or 230 µM). 480,000 compounds, 0.15% hits; in the data active = activity change below about -30%; inconclusive = mostly about -25% to -30%;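 also: plate controls were DMSO wells for no effect and wells without enzyme for full effect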
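LDH5 2 nM; NADH 0.06 mM, pyruvate 0.2 mM; 200 mM Tris pH 7.4, EDTA, Tween-20; 5 min RT. Detection: diaphorase 0.133 mg/mL + resazurin 37 µM, fluorescence ex540/em590 at 0 and 20 min; normalized to enzyme-free and DMSO wells.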
p53 reactivator = qHTS assay for re-activators of p53 using a Luc reporter; H1299 p53-A138V BP100-luciferase reporter, luminescence, 24 h; Potency, µM (series often up to 92.2 µM), for the others: top-dose activity change, positive = activation, actives largely listed as activators; 320,000 compounds, 0.063% hits; AID 504706, 2011; also: potency is read from the fitted curve at half-maximal effect; % of control where 0% means no effect; nearly all actives have a fitted effect of over 45% in size
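H1299 (p53-null), stable ts p53-A138V + BP100-Luc; 1000 cells/well, Opti-MEM/10% FBS; cpd 4 pt, 1:5; 24 h, 37 deg C, 5% CO2; detection reagent 10 min RT; luminescence.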
* = called active by the depositor; i = inactive; ? = inconclusive; · = no result shown; [ ] = another dose, or the depositor's remark. Unless noted, calls follow the shape of the dose curve; as a rule, active = well fitted curve in the direction sought with a large enough effect; inconclusive = small, poorly fitted or top-dose-only effect, or another doubt; inactive = no such curve, though single readings can be large; an effect the other way counts as inactive or inconclusive.

SMILES	PTHR1 agonist	RGS4 inhibitor	BRCA1 expr up	LDHA inh	p53 reactivator
Cn1cc(S(=O)(=O)c2ccccc2)c(=O)c2cc(F)c(N3CCN(c4ccc(F)cc4)CC3)cc21	61µM*	-15%	·	-5	·
CCc1cc2c(CN3CCN(c4ccc(F)cc4)CC3)cc(=O)oc2cc1O	·	·	·	10	·
O=[N+]([O-])c1ccc(N2CCc3ccccc3C2)nc1	-12%	-5%	11µM*	1	-68%
Cc1ccc(-c2nc(-c3cccnc3)no2)c(C)c1	-14%[57.5 µM]	33%	6.3µM*	-6	·
Cc1cc(C(=O)COC(=O)c2ccc3c(c2)OCO3)c(C)n1Cc1cccs1	-19%	-19%	5µM*	-7	?
O=C1/C(=C\c2ccco2)CCC/C1=C\c1ccco1	-20%	?	-1%	2	25µM*
Cc1[nH]c2ccccc2c1N=Nc1cc(C(=O)O)cc(C(=O)O)c1	?	-14%	-27%	-34*	3%
CCCCN(Cc1ccccc1)c1ccc(NS(=O)(=O)c2ccc(C(C)=O)cc2)cc1C(=O)O	·	·	·	5	·
COc1ccc(-c2coc3cc(OC4OC(CO)C(O)C(O)C4O)cc(O)c3c2=O)cc1 (configuration not stated)	-7%	24%	?	0	?
c1ccc(C(Cc2nc(-c3ccccn3)no2)c2ccccc2)cc1	-5%[57.5 µM]	1%	53%	4	?
Cc1ccc(CNc2ccc3c(c2)ncn3C(C)C)cc1	i	-28%	5µM*	10	18%
Cc1ccc(NC(=O)CSCc2ccco2)cc1	-9%	-15%	10µM*	-9	8%
COc1ccc2nc(NC(=O)c3cc(C)oc3C)sc2c1	i	-22%	5µM*	2	28%
COc1ccccc1CCNC(=O)c1nc(-c2cccs2)no1	-24%	5%	4µM*	2	3%
CCCC(=O)Nc1ccc2oc(-c3cncc(Br)c3)nc2c1	-57%	2%	3.2µM*	-1	15%
O=C(NCc1ccco1)c1cc(-c2ccc(Cl)cc2)on1	?	-4%	35%	-5	30%
CC(=O)NCCC1CCCCN1C(=O)c1cc(COc2cc(C)ccc2C)on1 (configuration not stated)	-14%	3%	7.1µM*	-14	?
CC(C)Oc1ccc2ccccc2c1/C=C(\C#N)c1nc2ccccc2[nH]1	·	·	·	-30*	·
CC1(C)Cc2cccc(OCc3ccc(C(N)=O)cc3)c2O1	·	·	·	4	·
Cn1cc(-c2nc3ccccc3[nH]2)c2ccccc21	i	8%	11µM*	-6	?
COc1ccc2oc(C(=O)NC(C)(C)C)c(C)c2c1	i	-40%	7.1µM*	1	4%
Cc1ccc(C(=O)c2c(C)c(CCC#N)n3ccccc23)cc1C	·	·	·	10	·
Nc1cccc(-c2cc3ccccn3c2)c1	·	·	·	-4	·
COc1ccc(C(=O)Nc2nnc(-c3ccccc3)s2)cc1	i	-12%	7.1µM*	-8	?
Cc1ccc(Nc2cc(C)nc(-c3ccccc3O)n2)cc1	-19%[57.5 µM]	-18%	54%	2	22%
SMILES	PTHR1 agonist	RGS4 inhibitor	BRCA1 expr up	LDHA inh	p53 reactivator
COc1ccc(NC(=S)Nc2ccccn2)cc1	-10%	11%	4µM*	-14	16%
O=C(NCCCSc1ccccc1)c1cccnc1	i	3%	3%	-2	-5%
Cc1[nH]c2ccccc2c1C(=O)C(C)OC(=O)c1cccc(F)c1 (configuration not stated)	·	·	·	13	·
O=C(Cn1nc(C(=O)O)c2ccccc2c1=O)Nc1ccc(F)c(F)c1	·	·	·	2	·
Cc1ccc(Nc2ncnc3nc[nH]c23)cc1	·	9%	11µM*	-3	·
C(=N\n1cnnc1)/c1ccc(OCc2ccccc2)cc1	i	14%	13µM*	2	17%

High-throughput results (PubChem)
